# In PubChem BioAssay AID1035475 (Broad Institute, 2014):
# Measured potencies and affinities stand elsewhere. Inconclusive results are not listed. Values without a mark were called inactive.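 Rule for the calls: active = fluorescent signal drops by 40% or more, counted as a hit; inconclusive = no clear call, values can overlap the other calls; inactive = the rest, including any activity in the opposite direction.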
# Test: blockers of FN fibrillogenesis by fibroblasts – AH1F cells, Alexa488-FN fluorescence, cherry-picks, dose response (AID 1035475);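 note: AH1F fibroblasts incorporating labeled fibronectin into their extracellular matrix; 0% = neutral control wells and -100% = wells without labeled fibronectin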
# Details: Alexa488-fibronectin deposition fluorescence, overnight; series mostly up to 35 µM; activity change, negative = inhibition: at the top concentration
row,Compound,"activity change, negative = inhibition"
1,COC(=O)C[C@@H]1CC[C@H]2[C@@H](COc3ccc(NC(=O)Cc4cccs4)cc3C(=O)N2C)O1,29.4%
2,Cc1ccc(S(=O)(=O)N2CC[C@@H]3[C@H](CO)Nc4ccc(-c5cccc(C(=O)N(C)C)c5)cc4[C@@H]32)cc1,-8.78%
3,COCC(=O)Nc1ccc2c(c1)C(=O)N(C)[C@@H]1CC[C@H](CC(=O)NCc3ccccc3Cl)O[C@H]1CO2,32.7%
4,O=C(CC1Nc2ccccc2NC1=O)Nc1ccc2c(c1)OCO2 (configuration not stated),5.64%
5,O=S(=O)(c1ccccc1F)N1CC[C@@H]2[C@H](CO)Nc3ccc(-c4cccc(F)c4)cc3[C@@H]21,21.5%
6,C[C@H]1CN([C@@H](C)CO)C(=O)c2cc(NC(=O)C3CCCCC3)ccc2O[C@H]1CN(C)Cc1ccc(-c2ccccc2)cc1,9.85%
7,COC(=O)C[C@H]1CC[C@@H]2[C@@H](COc3ccc(NC(=O)Cc4cccs4)cc3C(=O)N2C)O1,33%
8,CN1c2ccc(-c3ccccc3)cc2[C@H]2[C@H](CCN2C(=O)CN2CCOCC2)[C@H]1CO,34.4%
9,C[C@@H]1CN([C@@H](C)CO)C(=O)c2cc(-c3ccccc3)cnc2O[C@@H]1CN(C)C(=O)c1cccc(F)c1,14.6%
10,O=C(c1cccnc1)N1C[C@@H]2[C@H](c3ccccc31)[C@H](CO)N2CC1CCCC1,41.4% [at 30 µM]
11,CO[C@@H]1CN(C)C(=O)c2cc(NC(=O)Nc3cc(Cl)cc(Cl)c3)ccc2OC[C@@H](C)NC[C@@H]1C,8.56%
12,S=C(NCC1CCCO1)Nc1ccc(Cl)cc1Cl (configuration not stated),-11%
13,CO[C@H]1CN(C)C(=O)c2cc(NC(=O)Nc3ccc(Cl)c(Cl)c3)ccc2OC[C@H](C)NC[C@@H]1C,-15.6%
14,O=C(OCC(O)C(O)COC(=O)c1ccccc1)c1ccccc1 (configuration not stated),-11.1%
15,COc1ccc(-c2csc(CCn3nc(C)cc3C)n2)cc1OC,-6.87%
16,COC(=O)C[C@H]1CC[C@@H]2[C@H](COc3ccc(NC(=O)Cc4cccs4)cc3C(=O)N2C)O1,10.4%
17,CC1(C)Cc2c(C#N)c(SCC(=O)c3ccccc3)nc(N3CCOCC3)c2CS1,-29.1%
18,C[C@H](O)C#Cc1ccc2c(c1)O[C@H](CN(C)C)[C@H](C)CN([C@H](C)CO)S2(=O)=O,28.2%
19,C[C@@H]1CN([C@H](C)CO)C(=O)c2cc(-c3ccccc3)cnc2O[C@H]1CN(C)C(=O)c1cccc(F)c1,27.5%
20,CO[C@@H]1CN(C)C(=O)c2cc(NC(=O)Nc3ccc(Cl)c(Cl)c3)ccc2OC[C@H](C)NC[C@H]1C,-1.63%
21,O=C(Nc1ccc(Cl)cc1)N1C[C@H]2[C@@H](c3ccccc31)[C@H](CO)N2CC1CCCC1,40.8%
22,O=C(c1cccnc1)N1C[C@H]2[C@@H](c3ccccc31)[C@H](CO)N2CC1CCCC1,40.5%
